Tests used:
Test in all cases: log2 ratio of Biotin-Ahx-Ub-VS probe labelling (fragment/DMSO); higher = less target engagement (more negative = stronger competition), active = hit call of the paper (q ≤ 0.05, log2 ratio ≤ -1)
Conditions in all cases: compound concentration: 200 uM; treatment time: 3 h
USP16 = USP16 (UniProt Q9Y5T5)
In short: (§1)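 Labelled DUBs from HEK293T lysate were NeutrAvidin-enriched, digested with LysC and trypsin, and run by diaPASEF LC-MS/MS. Before that, each 495 µg sample in Tris/CHAPS/IGEPAL buffer with protease inhibitors was treated in triplicate with fragment at 200 µM or vehicle for 3 h, then with Biotin-Ahx-Ub-VS at 0.5 µM final for 1 h. Values are average log2 ratios of fragment over vehicle by unpaired t-test, based on global-median-normalised Spectronaut label-free quantities from proteins with ≥2 unique peptides.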

USP19 = biological target: T1, USP19 (UniProt O94966)
T1 sequence (whole entry): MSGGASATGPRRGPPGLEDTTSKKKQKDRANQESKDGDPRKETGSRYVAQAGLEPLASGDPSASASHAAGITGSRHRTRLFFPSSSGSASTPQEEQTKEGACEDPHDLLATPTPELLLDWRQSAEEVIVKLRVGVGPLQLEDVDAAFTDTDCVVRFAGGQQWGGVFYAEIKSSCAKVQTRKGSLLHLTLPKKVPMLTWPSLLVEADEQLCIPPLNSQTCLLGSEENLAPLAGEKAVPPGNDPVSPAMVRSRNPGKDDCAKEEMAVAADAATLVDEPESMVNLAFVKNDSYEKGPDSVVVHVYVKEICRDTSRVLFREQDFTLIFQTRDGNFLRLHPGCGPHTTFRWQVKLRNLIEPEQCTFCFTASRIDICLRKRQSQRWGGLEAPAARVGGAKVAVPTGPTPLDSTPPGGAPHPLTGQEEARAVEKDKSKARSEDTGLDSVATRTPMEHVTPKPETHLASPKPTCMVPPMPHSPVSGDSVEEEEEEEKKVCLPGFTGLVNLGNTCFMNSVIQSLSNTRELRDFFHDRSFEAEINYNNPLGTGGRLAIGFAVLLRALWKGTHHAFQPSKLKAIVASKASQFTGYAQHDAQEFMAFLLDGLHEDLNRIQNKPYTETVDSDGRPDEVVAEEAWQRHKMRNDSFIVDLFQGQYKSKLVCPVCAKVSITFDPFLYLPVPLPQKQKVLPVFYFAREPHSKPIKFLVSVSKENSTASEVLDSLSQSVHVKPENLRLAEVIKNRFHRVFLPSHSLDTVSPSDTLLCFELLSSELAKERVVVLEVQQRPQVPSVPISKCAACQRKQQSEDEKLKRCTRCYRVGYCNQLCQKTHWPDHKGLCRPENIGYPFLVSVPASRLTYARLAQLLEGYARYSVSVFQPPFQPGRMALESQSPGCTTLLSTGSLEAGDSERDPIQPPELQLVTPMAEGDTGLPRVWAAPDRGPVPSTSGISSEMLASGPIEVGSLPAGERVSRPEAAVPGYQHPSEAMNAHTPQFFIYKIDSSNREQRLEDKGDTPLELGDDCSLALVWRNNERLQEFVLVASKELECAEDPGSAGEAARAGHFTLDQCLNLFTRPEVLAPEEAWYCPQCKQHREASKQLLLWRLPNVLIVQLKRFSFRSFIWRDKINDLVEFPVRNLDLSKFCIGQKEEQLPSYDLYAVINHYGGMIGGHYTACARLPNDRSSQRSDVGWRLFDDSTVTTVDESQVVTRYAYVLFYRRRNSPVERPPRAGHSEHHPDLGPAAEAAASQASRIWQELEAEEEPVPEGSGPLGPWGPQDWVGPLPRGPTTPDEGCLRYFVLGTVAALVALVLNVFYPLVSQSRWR
In short: as §1

USP24 = USP24 (UniProt Q9UPU5)
USP24, sequence (Q9UPU5 whole entry): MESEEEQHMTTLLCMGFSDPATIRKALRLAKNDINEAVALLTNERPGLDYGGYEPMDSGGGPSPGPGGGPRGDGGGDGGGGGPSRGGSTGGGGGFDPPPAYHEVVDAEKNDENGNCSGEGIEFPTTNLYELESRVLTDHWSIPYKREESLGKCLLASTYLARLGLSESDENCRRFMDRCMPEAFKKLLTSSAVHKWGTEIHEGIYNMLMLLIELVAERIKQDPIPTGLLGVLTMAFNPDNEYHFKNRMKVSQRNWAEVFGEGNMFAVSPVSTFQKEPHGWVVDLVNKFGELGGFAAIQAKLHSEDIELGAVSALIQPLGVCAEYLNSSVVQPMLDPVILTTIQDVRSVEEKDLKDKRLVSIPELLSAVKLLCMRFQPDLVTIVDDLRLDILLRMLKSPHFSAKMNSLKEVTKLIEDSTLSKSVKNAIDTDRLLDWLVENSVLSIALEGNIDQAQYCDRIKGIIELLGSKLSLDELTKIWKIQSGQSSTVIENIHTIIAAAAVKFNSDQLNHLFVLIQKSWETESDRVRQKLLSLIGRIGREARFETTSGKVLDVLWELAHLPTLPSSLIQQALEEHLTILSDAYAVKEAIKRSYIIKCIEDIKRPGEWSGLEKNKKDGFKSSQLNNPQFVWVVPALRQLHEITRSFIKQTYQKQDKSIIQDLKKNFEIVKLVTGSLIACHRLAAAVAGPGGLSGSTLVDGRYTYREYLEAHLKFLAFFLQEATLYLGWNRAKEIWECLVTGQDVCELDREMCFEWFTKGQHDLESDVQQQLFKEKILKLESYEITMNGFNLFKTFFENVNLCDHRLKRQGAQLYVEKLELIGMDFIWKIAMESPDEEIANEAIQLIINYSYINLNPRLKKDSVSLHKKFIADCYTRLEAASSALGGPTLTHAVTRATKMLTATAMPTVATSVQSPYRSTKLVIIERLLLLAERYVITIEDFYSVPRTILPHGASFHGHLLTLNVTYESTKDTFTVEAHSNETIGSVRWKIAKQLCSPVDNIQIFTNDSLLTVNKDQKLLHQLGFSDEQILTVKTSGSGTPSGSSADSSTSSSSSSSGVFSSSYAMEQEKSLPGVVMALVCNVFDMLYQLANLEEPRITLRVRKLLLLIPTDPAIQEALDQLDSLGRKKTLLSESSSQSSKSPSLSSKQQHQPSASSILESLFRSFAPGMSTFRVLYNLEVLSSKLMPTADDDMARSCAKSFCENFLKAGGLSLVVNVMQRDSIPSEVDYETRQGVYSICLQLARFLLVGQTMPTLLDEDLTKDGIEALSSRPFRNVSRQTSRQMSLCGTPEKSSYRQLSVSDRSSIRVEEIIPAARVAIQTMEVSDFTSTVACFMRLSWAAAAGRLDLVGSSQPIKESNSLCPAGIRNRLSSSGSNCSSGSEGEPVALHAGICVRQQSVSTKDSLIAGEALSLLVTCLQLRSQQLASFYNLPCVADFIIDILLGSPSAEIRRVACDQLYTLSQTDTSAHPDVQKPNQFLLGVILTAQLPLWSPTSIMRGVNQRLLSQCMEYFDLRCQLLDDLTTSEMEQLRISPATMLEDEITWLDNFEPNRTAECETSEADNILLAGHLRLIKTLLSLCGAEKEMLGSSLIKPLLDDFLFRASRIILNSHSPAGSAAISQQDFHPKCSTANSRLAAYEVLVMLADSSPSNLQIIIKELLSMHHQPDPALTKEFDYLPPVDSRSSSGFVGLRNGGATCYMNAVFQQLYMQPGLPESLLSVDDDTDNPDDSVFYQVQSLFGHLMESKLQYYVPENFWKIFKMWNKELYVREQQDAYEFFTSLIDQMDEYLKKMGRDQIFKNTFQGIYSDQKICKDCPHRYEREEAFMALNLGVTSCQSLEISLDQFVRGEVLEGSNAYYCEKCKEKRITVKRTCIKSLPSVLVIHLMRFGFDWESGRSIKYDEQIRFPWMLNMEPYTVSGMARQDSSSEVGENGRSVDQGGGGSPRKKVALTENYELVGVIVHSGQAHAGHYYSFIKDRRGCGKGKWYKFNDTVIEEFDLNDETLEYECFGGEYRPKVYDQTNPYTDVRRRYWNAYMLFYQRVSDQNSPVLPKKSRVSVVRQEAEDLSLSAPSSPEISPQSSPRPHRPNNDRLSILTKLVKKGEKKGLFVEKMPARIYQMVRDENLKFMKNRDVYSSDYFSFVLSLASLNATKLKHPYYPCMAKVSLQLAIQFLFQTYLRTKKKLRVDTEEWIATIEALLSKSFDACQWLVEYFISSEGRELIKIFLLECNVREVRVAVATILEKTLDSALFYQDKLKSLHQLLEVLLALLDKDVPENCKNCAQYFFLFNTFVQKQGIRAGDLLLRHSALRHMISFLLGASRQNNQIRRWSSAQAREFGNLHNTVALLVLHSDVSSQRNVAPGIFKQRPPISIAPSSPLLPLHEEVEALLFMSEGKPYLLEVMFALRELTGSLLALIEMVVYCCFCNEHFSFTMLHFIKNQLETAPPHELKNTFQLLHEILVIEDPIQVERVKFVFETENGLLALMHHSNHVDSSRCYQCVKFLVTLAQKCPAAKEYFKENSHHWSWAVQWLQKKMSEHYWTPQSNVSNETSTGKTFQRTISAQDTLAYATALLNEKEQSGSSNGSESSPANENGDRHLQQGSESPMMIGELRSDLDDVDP
In short: as §1

USP25 = biological target: T2, USP25 (UniProt Q9UHP3)
T2 sequence (whole entry): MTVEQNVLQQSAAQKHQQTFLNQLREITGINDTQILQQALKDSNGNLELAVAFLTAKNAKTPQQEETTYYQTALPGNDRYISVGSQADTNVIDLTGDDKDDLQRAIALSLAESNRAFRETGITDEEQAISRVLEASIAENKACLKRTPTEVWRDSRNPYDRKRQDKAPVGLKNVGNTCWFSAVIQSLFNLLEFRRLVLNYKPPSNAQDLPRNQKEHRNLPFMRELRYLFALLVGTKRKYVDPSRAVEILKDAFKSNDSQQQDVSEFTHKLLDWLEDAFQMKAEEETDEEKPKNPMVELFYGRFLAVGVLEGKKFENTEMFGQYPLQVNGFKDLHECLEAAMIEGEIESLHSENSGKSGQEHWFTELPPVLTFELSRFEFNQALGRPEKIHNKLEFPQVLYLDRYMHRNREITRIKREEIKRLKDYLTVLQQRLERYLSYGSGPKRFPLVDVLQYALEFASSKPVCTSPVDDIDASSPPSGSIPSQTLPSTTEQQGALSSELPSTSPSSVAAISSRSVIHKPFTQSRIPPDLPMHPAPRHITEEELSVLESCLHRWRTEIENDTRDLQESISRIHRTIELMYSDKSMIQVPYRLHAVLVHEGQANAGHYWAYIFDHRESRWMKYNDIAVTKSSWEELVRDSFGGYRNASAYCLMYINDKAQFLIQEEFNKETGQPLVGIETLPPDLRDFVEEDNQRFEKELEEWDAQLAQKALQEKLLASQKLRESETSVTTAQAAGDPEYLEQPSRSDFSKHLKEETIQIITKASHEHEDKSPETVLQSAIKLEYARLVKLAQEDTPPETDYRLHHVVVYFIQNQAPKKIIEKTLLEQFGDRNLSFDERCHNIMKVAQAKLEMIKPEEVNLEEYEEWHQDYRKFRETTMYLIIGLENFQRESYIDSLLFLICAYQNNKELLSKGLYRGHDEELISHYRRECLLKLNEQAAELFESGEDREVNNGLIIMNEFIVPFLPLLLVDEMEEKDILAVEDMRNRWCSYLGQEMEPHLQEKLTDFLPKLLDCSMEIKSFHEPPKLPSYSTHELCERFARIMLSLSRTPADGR
In short: as §1

USP28 = biological target: T3, USP28 (UniProt Q96RU2)
T3 sequence (whole entry): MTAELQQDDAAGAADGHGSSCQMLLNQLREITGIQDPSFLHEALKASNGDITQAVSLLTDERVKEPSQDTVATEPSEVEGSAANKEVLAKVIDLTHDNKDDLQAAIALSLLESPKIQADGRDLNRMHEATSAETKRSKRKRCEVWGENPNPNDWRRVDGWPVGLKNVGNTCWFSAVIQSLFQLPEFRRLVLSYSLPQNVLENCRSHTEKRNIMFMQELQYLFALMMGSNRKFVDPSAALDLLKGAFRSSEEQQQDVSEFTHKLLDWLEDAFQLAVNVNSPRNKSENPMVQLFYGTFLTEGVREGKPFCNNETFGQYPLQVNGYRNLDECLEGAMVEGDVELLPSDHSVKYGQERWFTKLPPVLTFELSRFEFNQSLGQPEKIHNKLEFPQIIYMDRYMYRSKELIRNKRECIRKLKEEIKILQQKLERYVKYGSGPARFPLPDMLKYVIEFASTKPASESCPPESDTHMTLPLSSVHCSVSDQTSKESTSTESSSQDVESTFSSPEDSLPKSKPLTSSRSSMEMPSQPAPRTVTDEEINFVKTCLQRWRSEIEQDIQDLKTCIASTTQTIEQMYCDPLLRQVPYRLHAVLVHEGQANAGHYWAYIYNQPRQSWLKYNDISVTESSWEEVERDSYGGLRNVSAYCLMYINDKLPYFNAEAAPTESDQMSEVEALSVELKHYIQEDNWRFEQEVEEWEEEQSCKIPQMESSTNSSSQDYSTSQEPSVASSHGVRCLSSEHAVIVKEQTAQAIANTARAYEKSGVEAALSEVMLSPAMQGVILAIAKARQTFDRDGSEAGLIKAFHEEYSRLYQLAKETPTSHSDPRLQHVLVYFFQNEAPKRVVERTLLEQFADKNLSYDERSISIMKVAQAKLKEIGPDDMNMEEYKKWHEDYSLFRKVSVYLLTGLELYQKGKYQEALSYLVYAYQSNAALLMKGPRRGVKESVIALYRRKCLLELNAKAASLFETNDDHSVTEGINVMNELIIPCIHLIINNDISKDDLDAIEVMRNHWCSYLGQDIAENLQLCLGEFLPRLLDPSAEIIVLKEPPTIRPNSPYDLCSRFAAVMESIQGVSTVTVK
In short: as §1

Measured: log2 ratio of Biotin-Ahx-Ub-VS probe labelling

USP16, sequence (Q9Y5T5 whole entry, looked up, the tested form may be a part): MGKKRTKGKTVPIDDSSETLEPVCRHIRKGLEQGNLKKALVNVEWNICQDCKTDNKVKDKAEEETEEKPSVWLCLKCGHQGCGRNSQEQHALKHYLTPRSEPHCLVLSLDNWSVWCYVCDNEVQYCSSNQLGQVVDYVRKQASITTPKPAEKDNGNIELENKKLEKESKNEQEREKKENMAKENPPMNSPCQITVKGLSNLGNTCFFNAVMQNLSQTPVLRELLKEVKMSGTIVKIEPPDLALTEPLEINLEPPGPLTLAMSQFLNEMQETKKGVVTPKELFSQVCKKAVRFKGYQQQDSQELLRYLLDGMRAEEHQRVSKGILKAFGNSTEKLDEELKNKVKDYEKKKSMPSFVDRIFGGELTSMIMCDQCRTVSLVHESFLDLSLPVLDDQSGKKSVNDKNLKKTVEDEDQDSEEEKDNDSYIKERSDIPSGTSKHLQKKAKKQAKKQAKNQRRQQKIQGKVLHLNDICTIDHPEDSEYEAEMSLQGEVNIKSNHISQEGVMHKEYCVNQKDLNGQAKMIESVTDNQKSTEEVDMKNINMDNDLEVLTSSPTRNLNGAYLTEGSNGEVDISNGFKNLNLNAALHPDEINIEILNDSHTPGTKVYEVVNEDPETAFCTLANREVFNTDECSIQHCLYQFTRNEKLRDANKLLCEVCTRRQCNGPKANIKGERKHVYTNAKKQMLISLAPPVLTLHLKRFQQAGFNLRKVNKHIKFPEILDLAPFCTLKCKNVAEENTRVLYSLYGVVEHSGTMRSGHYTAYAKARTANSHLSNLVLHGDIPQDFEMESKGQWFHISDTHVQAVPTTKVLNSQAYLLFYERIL

O=C(CCl)N1CCCC2CCCCC21 (stereo not given)
inactive: USP16 -0.257 | USP19 -0.188 | USP24 -0.697 | USP25 -0.193 | USP28 -0.333

Reference: the supplement of paper PMC11732987, “Enantioselective OTUD7B fragment discovery through chemoproteomics screening and high-throughput optimisation” (Communications Chemistry, 2025)
